Experimental findings from PubChem BioAssay (Tox21) are described below.

Inconclusive results are not listed. Values without a mark were called inactive. Active and inactive are the calls of the source. Calls come from the whole dose curve; as a rule, active = well fitted activation curve with a large enough effect in the signal ratio in the repeat runs (not every such curve was filed as active); inconclusive = weak or mixed curves; inactive = flat fitted curve, though single readings scatter; the % refers to the signal ratio.
% is set by controls: 0 for no effect and ±100 for the full control effect.

This experiment can be described thus: qHTS assay to identify small molecule agonists of the TGF-beta/Smad signaling pathway (AID 1346859). The note with it: SBE-bla HEK293T, TGF-beta/Smad beta-lactamase reporter, 5 h; series mostly up to 76.8 µM. From the text:
U.S. Tox21 Program National Center for Advancing Translational Sciences [NCATS] NIH Chemical Genomics Center [NCGC] U.S. Environmental Protection Agency [EPA] National Institutes of Environmental Health Sciences [NIEHS] National Toxicology Program [NTP] U.S. Food and Drug Administration [FDA] Tox21 Assay Overview: Transforming growth factor beta (TGF-beta) superfamily consists of a large number of structurally related dimeric proteins that act as hormones or local mediators in regulating a wide range of biological functions. This superfamily includes TGF-betas themselves, the bone morphogenetic proteins (BMPs) and the activins. These ligands induce oligomerization of serine/threonine receptor kinases and phosphorylate the cytoplasmic signaling molecules of Smad protein family. CellSensor SBE-bla HEK 293T cell line (Life Technologies, Carlsbad, CA), responsive to TGF-beta was used to screen Tox21 10K compound library for identification of agonists/antagonists of the Smad signaling pathway. This cell line contains a beta-lactamase reporter gene under control of the Smad binding element (SBE) stably integrated into HEK 293T cells.
Tox21 Assay Protocol Summary: SBE-bla HEK 293T cells were dispensed at 4,000/well in 6 uL of assay medium into black wall/clear-bottom 1536-well plates using a Multidrop Combi (ThermoFisher Scientific, Waltham, MA) dispenser. After the assay plates were incubated at 37 C and 5% CO2 for an overnight, 23 nL of compounds dissolved in DMSO, positive controls or DMSO only was transferred to the assay plate by a Pintool station (Kalypsys, San Diego, CA). The assay plates were incubated at 37 C and 5% CO2 for 5 hr. One uL of LiveBLAzer B/G FRET substrate (Life Technologies) was added using a Flying Reagent Dispenser (Aurora Discovery, San Diego, CA) and the plates were incubated at room temperature for 2 hr. Fluorescence intensity (405 nm excitation, 460 nm and 530 nm emissions) was measured using an Envision plate reader (PerkinElmer, Shelton, CT).
As for `N[C@H]1C(O)O[C@H](CO)[C@@H](O)[C@@H]1O` (stereo not given in full), the compound was classed as inactive.
The same measure, in the same setting: under `CC[N+](C)(CC)CC` stands “inactive”; under `CC(CN1CC(=O)NC(=O)C1)N1CC(=O)NC(=O)C1` (stereo not given), “inactive”; under `CC(=O)OC/C=C(/C)CCC=C(C)C`, “inactive”.
Take `CC(C)(O)c1ccc(C(C)(C)O)cc1`: the compound was called inactive.
On the same count and under the same terms, under `CCCCS` stands “inactive”; under `CCCCCC(CC)OC(=O)CCCOc1ccc(Cl)cc1Cl` (stereo not given), “inactive”.
On the same count and under the same terms, under `CCCC(=O)CC` stands “inactive”.
`Clc1cc(Cl)c(Cl)c(Cl)c1Cl`: the outcome was inactive.
Regarding `CCCCCCCOC(C)=O`, the compound was called inactive.
Same read-out and setting: under `N#CC1(N)CCCCC1` stands “inactive”; under `O=S(=O)(O)c1ccc(Cl)cc1`, “inactive”; under `CN1CCN(C(=O)C2CCCCC2)CC1`, “inactive”.
Still for that read-out and setting: for `CC(C)=CCC/C(C)=C\C#N` the value was “inactive”; for `O=c1[nH]c(=O)c2cn[nH]c2[nH]1`, “inactive”.
For the compound `N#Cc1ccccc1C#N`, the compound was called inactive.
Same read-out and setting: under `CCN1CCN(C(=O)N[C@@H](C(=O)N[C@@H]2C(=O)N3C(C(=O)O)=C(CSc4nnnn4C)CS[C@H]23)c2ccc(O)cc2)C(=O)C1=O` stands “inactive”.
The same measure, in the same setting: for `C=CC(C)(CCC=C(C)C)OC(=O)C(C)C` (stereo not given) the value was “inactive”.
The same measure, in the same setting: under `CCO[Si](CC(C)C)(OCC)OCC` stands “inactive”; under `C=CC(=O)OCCOCCOCC`, “inactive”; under `CCCCCCC(=O)c1ccccc1`, “inactive”.
On to `O=C(OOC(=O)c1ccccc1)c1ccccc1`, for which the call was inactive.
Same read-out and setting: for `C/C=C/C(=O)CCCC` the value was “inactive”; for `CCOC(=O)CN1CCCC1=O`, “inactive”.
Same read-out and setting: under `Nc1ccc(C(=O)NCC(=O)O)cc1` stands “inactive”; under `C[n+]1ccccc1/C=N/O`, “inactive”.
Same read-out and setting: for `CC(C)OC(=O)C(C(=O)OC(C)C)=C1SC=CS1` the value was “inactive”; for `Cc1ccc(O)c([N+](=O)[O-])c1`, “inactive”; for `C/C=C(\C)C(=O)OC/C=C(\C)CCC=C(C)C`, “inactive”.
Take `C[C@@H]1NC(=O)[C@@H](N)CNC(=O)[C@H](C2CCNC(N)=N2)NC(=O)/C(=C/NC(N)=O)NC(=O)[C@H](CNC(=O)C[C@@H](N)CCCN)NC1=O` (stereo not given in full): the activation is 2.64% [at 0.29 µM].
Regarding `CC(C)(C)OC(=O)c1ccccc1C(=O)O`, the result was inactive.
The same measure, in the same setting: for `COc1cc(OC)cc(OC)c1` the value was “inactive”; for `CCCCN=C(N)N=C(N)N`, “inactive”.
On the same count and under the same terms, for `C/C=C(\C)C=O` the value was “inactive”; for `CC(C)c1cc(C(C)C)cc(C(C)C)c1`, “inactive”.
The same measure, in the same setting: for `O=P(O)(O)C(O)(Cc1cccnc1)P(=O)(O)O` the value was “inactive”.
With `CC(C)(C)c1ccc(N)cc1`, the outcome was inactive.
On the same count and under the same terms, for `CCCCCCCCCCCCCC(=O)OCC` the value was “inactive”.
Still for that read-out and setting: under `CCCOc1ccc(C(=O)OCCN(CC)CC)cc1N` stands “inactive”; under `COCCCOc1cc(C[C@@H](C[C@H](N)[C@@H](O)C[C@H](C(=O)NCC(C)(C)C(N)=O)C(C)C)C(C)C)ccc1OC`, “inactive”.
